From the supplement of paper PMC12350171
Structures can show the parent of a compound that is named as a salt.

How the values were obtained:
Assay in all cases: growth AUC normalised to DMSO control (median) (fraction of control); higher = less growth inhibition, active = hit call of the paper
Details in all cases: 20 µM;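 active = normalised median growth AUC below 0.1 of DMSO control; inactive = AUC 0.1 or higher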
P. vulgatus RND KO = test system: P. vulgatus RND KO
Procedure, shortened: (§1)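 In 96-well plates of mGAM seeded at OD578 0.01, strains that had been passaged twice overnight without oxygen were exposed to approved-drug library compounds at 20 μM with 1% DMSO. Hourly OD578 readings were taken for 24 h in an anaerobic incubator. The trapezoidal-rule area under the curve, with curves truncated at entry into stationary phase, was expressed relative to same-plate vehicle wells as the median of three biological replicates.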

P. vulgatus WT = test system: P. vulgatus WT
Procedure, shortened: as §1

[1] = test system: S. enterica typhimurium WT
Procedure, shortened: as §1

[2] = test system: S. enterica typhimurium tolC KO
Procedure, shortened: as §1

Measured: growth AUC normalised to DMSO control
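Further: active when median AUC fell below 0.1.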

CCCC(=O)N1CCCN(c2nc(N)c3cc(OC)c(OC)cc3n2)CC1 [Bunazosin hydrochloride]
inactive: P. vulgatus RND KO 1.01 | P. vulgatus WT 1.01 | [1] 1 | [2] 0.994

CN(C)CCCN1c2ccccc2[S+]([O-])c2ccc(Cl)cc21 (stereo unspecified) [Chlorpromazine Sulfoxide]
inactive: P. vulgatus RND KO 1.07 | P. vulgatus WT 1.03 | [1] 0.995 | [2] 1.01

CC(=O)OCC(=O)[C@@]1(O)CC[C@H]2[C@@H]3CCC4=CC(=O)C=C[C@]4(C)[C@@]3(F)[C@@H](O)C[C@@]21C [Isoflupredone acetate]
inactive: P. vulgatus RND KO 1.03 | P. vulgatus WT 0.986 | [1] 1 | [2] 0.98

CC(=O)OC[C@H]1O[C@@H](n2ncc(=O)[nH]c2=O)[C@H](OC(C)=O)[C@@H]1OC(C)=O [Azaribine]
inactive: P. vulgatus RND KO 0.972 | P. vulgatus WT 0.956 | [1] 1 | [2] 1

Brc1c(NC2=NCCN2)ccc2nccnc12 [Brimonidine L-tartrate]
inactive: P. vulgatus RND KO 0.994 | P. vulgatus WT 1.02 | [1] 0.999 | [2] 1.01

CC(COc1ccccc1)NN (stereo unspecified) [Phenoxypropazine dihydrochloride]
inactive: P. vulgatus RND KO 1.07 | P. vulgatus WT 1.08 | [1] 1.01 | [2] 0.994

CC(C)=CCC1C(=O)N(c2ccccc2)N(c2ccccc2)C1=O [Feprazone]
inactive: P. vulgatus RND KO 1.04 | P. vulgatus WT 1.09 | [1] 1 | [2] 0.983

Cn1cc(C(=O)[C@@H]2CCc3[nH]cnc3C2)c2ccccc21 [Ramosetron hydrochloride]
inactive: P. vulgatus RND KO 0.999 | P. vulgatus WT 0.997 | [1] 0.995 | [2] 0.975

Oc1c(Cl)cc(Cl)cc1Sc1cc(Cl)cc(Cl)c1O [Bithionol]
inactive: [1] 0.991
active: P. vulgatus RND KO 0.0149 | P. vulgatus WT 0.0115 | [2] 0.0167

O=c1oc2cc(O)ccc2s1 [Tioxolone]
inactive: P. vulgatus RND KO 1.02 | P. vulgatus WT 1.02 | [1] 0.989 | [2] 0.999

CCOC(=O)[C@H](CCc1ccccc1)N[C@@H](C)C(=O)N(CC(=O)O)C1Cc2ccccc2C1 [Delapril Hydrochloride]
inactive: P. vulgatus RND KO 1 | P. vulgatus WT 0.999 | [1] 1 | [2] 0.987

CCOc1cc(N)c(Cl)cc1C(=O)NCC1CN(Cc2ccc(F)cc2)CCO1 (stereo unspecified) [Mosapride]
inactive: P. vulgatus RND KO 0.938 | P. vulgatus WT 0.981 | [1] 0.988 | [2] 0.722

N#Cc1cc(NC(=O)C(=O)O)c(Cl)c(NC(=O)C(=O)O)c1 [Lodoxamide]
inactive: P. vulgatus RND KO 1 | P. vulgatus WT 1.04 | [1] 1 | [2] 1.01

Nc1ccc(S(=O)(=O)Nc2ccc(Cl)nn2)cc1 [Sulfachloropyridazine]
inactive: P. vulgatus RND KO 1.03 | P. vulgatus WT 1.02 | [1] 0.965 | [2] 0.963

COc1cc2/c(=N/c3ccc(Br)cc3F)nc[nH]c2cc1OCC1CCN(C)CC1 [Vandetanib]
inactive: P. vulgatus RND KO 1.1 | P. vulgatus WT 1.08 | [1] 1.02 | [2] 1.01

CC(C(=O)O)c1ccc2c(c1)CC(=O)c1ccccc1S2 (stereo unspecified) [Zaltoprofen]
inactive: P. vulgatus RND KO 1.02 | P. vulgatus WT 1.01 | [1] 0.998 | [2] 0.978

O=[N+]([O-])c1ccc(O)c2ncccc12 [Nitroxoline]
active: P. vulgatus RND KO 0.0544 | P. vulgatus WT 0.0282
inactive: [1] 0.237 | [2] 0.169

CCCCOCCOCCOCc1cc2c(cc1CCC)OCO2 [Piperonyl butoxide]
inactive: P. vulgatus RND KO 1.08 | P. vulgatus WT 1.05 | [1] 1.02 | [2] 0.872

CC1=C(C(=O)O)N2C(=O)[C@@H](NC(=O)[C@H](N)C3=CCC=CC3)[C@H]2SC1 [Cephradine monohydrate]
inactive: P. vulgatus RND KO 1.04 | P. vulgatus WT 1.05 | [1] 0.991 | [2] 1.01

CC(C(=O)O)c1ccc(CC2CCCC2=O)cc1 (stereo unspecified) [Loxoprofen]
inactive: P. vulgatus RND KO 1.01 | P. vulgatus WT 1.01 | [1] 1.01 | [2] 1.01

CC(=O)Oc1cc2c(s1)CCN(C(C(=O)C1CC1)c1ccccc1F)C2 (stereo unspecified) [Prasugrel]
inactive: P. vulgatus RND KO 1.06 | P. vulgatus WT 1.07 | [1] 1.03 | [2] 1.01

OC[C@H]1O[C@H](O[C@H]2O[C@H](CO)[C@@H](O)[C@H](O)[C@H]2O)[C@H](O)[C@@H](O)[C@@H]1O [Trehalose dihydrate]
inactive: P. vulgatus RND KO 1 | P. vulgatus WT 1 | [1] 1.01 | [2] 1.01

COCCCOc1cc(C[C@@H](C[C@H](N)[C@@H](O)C[C@H](C(=O)NCC(C)(C)C(N)=O)C(C)C)C(C)C)ccc1OC [Aliskiren hemifumarate]
inactive: P. vulgatus RND KO 1 | P. vulgatus WT 1.05 | [1] 0.997 | [2] 1

CNCc1cc(-c2ccccc2F)n(S(=O)(=O)c2cccnc2)c1 [Vonoprazan]
inactive: P. vulgatus RND KO 1.02 | P. vulgatus WT 1.04 | [1] 1 | [2] 0.995

COC(=O)[C@H](c1ccccc1Cl)N1CCc2sccc2C1 [Clopidogrel]
inactive: P. vulgatus RND KO 0.999 | P. vulgatus WT 0.996 | [1] 1 | [2] 0.914

NC(=O)c1cn(Cc2c(F)cccc2F)nn1 [Rufinamide]
inactive: P. vulgatus RND KO 0.994 | P. vulgatus WT 0.963 | [1] 1 | [2] 1

Nc1c2ccccc2nc2ccccc12 [Aminacrine]
inactive: P. vulgatus RND KO 1.07 | P. vulgatus WT 1.02 | [1] 0.902 | [2] 0.903

O=P(O)(O)C(O)(Cn1ccnc1)P(=O)(O)O [Zoledronic acid hydrate]
inactive: P. vulgatus RND KO 0.972 | P. vulgatus WT 0.988 | [1] 1.01 | [2] 0.994

CC(C)=CCOc1ccc(/C=C/C(=O)c2ccc(OCC=C(C)C)cc2OCC(=O)O)cc1 [Sofalcone]
inactive: P. vulgatus RND KO 0.914 | P. vulgatus WT 0.993 | [1] 1 | [2] 0.902

O=C1[C@H]2CCCC[C@H]2C(=O)N1CCCCN1CCN(c2nsc3ccccc23)CC1 [Perospirone hydrochloride]
inactive: P. vulgatus RND KO 0.997 | P. vulgatus WT 0.986 | [1] 0.998 | [2] 0.98

CC(=O)N[C@@H](CCC(N)=O)C(=O)O [Acetyl-L-glutamine]
inactive: P. vulgatus RND KO 0.995 | P. vulgatus WT 1 | [1] 0.998 | [2] 0.999

Cc1cc2nc3ccc(=[N+](C)C)cc-3sc2cc1N [Tolonium chloride]
inactive: P. vulgatus RND KO 0.996 | P. vulgatus WT 1 | [1] 0.981 | [2] 0.987

C/C(=C\C(=O)OCCCCCCCCC(=O)O)C[C@@H]1OC[C@H](C[C@@H]2O[C@H]2[C@@H](C)[C@H](C)O)[C@@H](O)[C@H]1O [Mupirocin]
inactive: P. vulgatus RND KO 1 | P. vulgatus WT 1.04 | [1] 0.403
active: [2] 0.0105

Cc1c(C(=O)NN2CCCCC2)nn(-c2ccc(Cl)cc2Cl)c1-c1ccc(Cl)cc1 [Rimonabant]
inactive: P. vulgatus RND KO 1.05 | P. vulgatus WT 1.07 | [1] 1 | [2] 1

CC(C)[C@H](N)C(=O)OCC(CO)OCn1cnc2c(=O)nc(N)[nH]c21 (stereo partly specified) [Valganciclovir hydrochloride]
inactive: P. vulgatus RND KO 1.04 | P. vulgatus WT 1.08 | [1] 1 | [2] 1

C[C@@H](O)[C@H]1C(=O)N2C(C(=O)O)=C(S[C@@H]3CN[C@H](CNS(N)(=O)=O)C3)[C@H](C)[C@H]12 [Doripenem monohydrate]
active: P. vulgatus RND KO 0.00779 | P. vulgatus WT 0.00747 | [1] 0.00575 | [2] 0.00595

N#C/C(=C1/SCC(c2ccccc2Cl)S1)n1ccnc1 (stereo unspecified) [Lanoconazole]
inactive: P. vulgatus RND KO 1.04 | P. vulgatus WT 1.08 | [1] 1 | [2] 0.834

Oc1cc(O)c2c(c1)O[C@H](c1ccc(O)c(O)c1)[C@@H](O)C2 [Cianidanol]
inactive: P. vulgatus RND KO 1 | P. vulgatus WT 1.01 | [1] 1.01 | [2] 0.994

Nc1nc2[nH]cnc2c(=S)[nH]1 [Tioguanine]
inactive: P. vulgatus RND KO 1.01 | P. vulgatus WT 1 | [1] 0.907 | [2] 0.876

CC(/C=C1\SC(=S)N(CC(=O)O)C1=O)=C\c1ccccc1 [Epalrestat]
inactive: P. vulgatus RND KO 1.01 | P. vulgatus WT 1.05 | [1] 1.01 | [2] 0.921

CC(C)Cc1ccc(C(C)C(=O)OCc2ccccn2)cc1 (stereo unspecified) [Ibuprofen Piconol]
inactive: P. vulgatus RND KO 1 | P. vulgatus WT 1.05 | [1] 0.999 | [2] 0.875

CC(C)(CO)[C@@H](O)C(=O)NCCC(=O)NCCSSCCNC(=O)CCNC(=O)[C@H](O)C(C)(C)CO [D-Pantethine]
inactive: P. vulgatus RND KO 1.01 | P. vulgatus WT 1.01 | [1] 1 | [2] 1

CCCCc1oc2ccc(NS(C)(=O)=O)cc2c1C(=O)c1ccc(OCCCN(CCCC)CCCC)cc1 [Dronedarone hydrochloride]
inactive: P. vulgatus RND KO 1.01 | P. vulgatus WT 1.03 | [1] 1 | [2] 1

O=C(O)C[C@H](O)C[C@H](O)/C=C/c1c(C2CC2)nc2ccccc2c1-c1ccc(F)cc1 [Pitavastatin calcium]
inactive: P. vulgatus RND KO 0.983 | P. vulgatus WT 1 | [1] 1.01 | [2] 0.999
